A selection: hits, their analogues and other compounds. The true share with any hit is near 3.5%.
GPR151 activ: activators of human GPR151, primary screen, cell-based, PathHunter beta-arrestin, luminescence; activation, % at 11.2 µM; actives 1% (n = 650,000); G-protein coupled receptor 151 (Homo sapiens), Q8TDV0; PathHunter beta-arrestin GPR151 cells; in the data active = activation above about 4.9%;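 also: 0% = median of compound wells and 100% = cells with positive control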
MITF primary: MITF inhibitors, primary screen, biochemical, AlphaScreen, human. AID 1259374, 2018. inhibition, % at 2.6 µM. AlphaScreen MITF homodimerization, bead proximity signal. Microphthalmia-associated transcription factor (Homo sapiens), O75030. actives 0.91% (n = 650,000); in the data active = inhibition above about 50%;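 also: 0% = vehicle wells with protein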
Target sequence (O75030 whole entry, looked up): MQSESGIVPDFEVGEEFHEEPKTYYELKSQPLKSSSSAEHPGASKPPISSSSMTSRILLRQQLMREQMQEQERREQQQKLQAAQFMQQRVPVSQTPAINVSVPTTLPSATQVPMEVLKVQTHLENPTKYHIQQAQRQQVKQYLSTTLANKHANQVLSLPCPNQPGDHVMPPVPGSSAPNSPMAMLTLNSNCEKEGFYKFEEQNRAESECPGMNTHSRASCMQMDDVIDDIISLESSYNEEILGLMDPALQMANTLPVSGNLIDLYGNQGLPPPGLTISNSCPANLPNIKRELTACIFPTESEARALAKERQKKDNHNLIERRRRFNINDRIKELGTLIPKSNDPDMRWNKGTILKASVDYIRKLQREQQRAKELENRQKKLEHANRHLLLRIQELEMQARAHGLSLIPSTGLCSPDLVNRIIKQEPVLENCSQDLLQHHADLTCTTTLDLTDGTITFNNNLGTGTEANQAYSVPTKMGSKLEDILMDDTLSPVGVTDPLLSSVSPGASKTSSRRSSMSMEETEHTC
TEAD-YAP block: TEAD-YAP interaction inhibition, primary screen, TEAD-YAP interaction inhibitor project, luminescence, HEK-TIYL cells. TEAD-Gal4/YAP UAS-luciferase luminescence. inhibition, % at 9.12 µM. actives 1.4% (n = 640,000). AID 1259422, 2018; in the data active = inhibition above about 32%;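 also: 0% = median of test compound wells and 100% = reference inhibitor wells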
FBW7 act: FBW7 E3 ligase activators, primary screen, biochemical, AlphaScreen, human | F-box/WD repeat-containing protein 7 (Homo sapiens), Q969H0 | AlphaScreen FBW7–phospho-cyclin E peptide binding, activator screen | normalized activity (activation), % at 26.1 µM | actives 0.13% (n = 650,000) | AID 1259310, 2017; in the data active = normalized activity above about 1.9%;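 also: purified mutant Fbw7 with reduced substrate affinity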
* = called active by the depositor; . = no result shown.

SMILES | GPR151 activ | MITF primary | TEAD-YAP block | FBW7 act
CC(C)N(CCNc1nc(Nc2cnccn2)nc2c1ncn2-c1ccsc1)C(C)C | -1 | 4 | 39* | 0
COC(=O)c1c(N2C(N)=C(C#N)C(c3ccsc3)C3=C2CCCC3=O)sc2c1CCCC2 (stereo not given) | 2 | 12 | 5 | 0
O=C(CCCc1ccccc1)Nc1ccc(O)cc1C(=O)O | -1 | 4 | 9 | 0
FC(F)(F)c1cc(Cn2c3ccccc3c3nc4ccccc4nc32)cc(C(F)(F)F)c1 | -1 | -3 | 4 | 2.4*
COc1ccccc1/C=C/c1nc2ccccc2c(=O)o1 | -7 | 7 | -54 | 0
Clc1cc(Br)ccc1OCCOCCn1ccnc1 | -1 | 45 | -26 | 0
CC1(C2CCN(C(=O)c3ccccn3)CC2)NC(=O)N(Cc2ccc(F)cc2)C1=O (stereo not given) | -1 | 7 | -11 | 0
COc1ccc(-c2nc3ccccc3[nH]2)cc1 | -11 | -3 | 50* | 0
CN(c1ccccc1)S(=O)(=O)c1ccc(C(=O)Nc2nc(-c3ccccc3)cs2)cc1 | -1 | 6 | -1 | 0
CCN(CC)C(=O)C1CCCN(c2nc(NCCN3CCOCC3)c3ncn(C4CCCCC4)c3n2)C1 (stereo not given) | -3 | 11 | 38* | 0
Cc1ncc(CO)c(/C=N/NC(=O)c2cccc(Br)c2)c1O | 2 | 39 | 17 | -1
Cc1ccc(C(=O)NCCOc2ccccc2)cc1 | -6 | 3 | 73* | 0
COc1ccc(C2C(C#N)=C(N)Nc3onc(C(C)(C)C)c32)c(OC)c1 (stereo not given) | 0 | 5 | 7 | 0
CCOC(=O)c1c(C)nc(Nc2nc3ccccc3o2)nc1-c1ccccc1 | 2 | -6 | -5 | 0
CCCNc1nc(-c2ccc(OC)nc2)nc2c1ncn2-c1ccsc1 | 1 | 7 | 51* | 1
COc1cc(OC)c(OC)cc1/C=C1\C(=O)NC(=S)N(c2cccc(F)c2)C1=O | -2 | 54* | 6 | 0
Cn1cc(C(=O)N/N=C/c2c[nH]c3ccccc23)c2ccccc21 | 0 | 2 | 37* | 0
COc1ccc(-c2ccc(SCC(=O)Nc3ccc(NC(C)=O)cc3)nn2)cc1OC | 0 | 16 | -12 | 1
CC1CN(Cc2cc([N+](=O)[O-])c3cccnc3c2O)CC(C)O1 (stereo not given) | -1 | 84* | 54* | -1
COc1ccc(-n2c(SCC(=O)NCc3cccs3)nnc2-c2cccnc2)cc1 | 0 | 5 | 2 | 0
Cn1c(=O)c(-[n+]2ccccc2)c(O)c2ccccc21 | -2 | -10 | -12 | 0
Cc1oc(-c2ccccc2F)nc1CSCC(=O)NCCCN1CCCC1=O | 0 | -2 | -3 | 0
CN(C)c1cc(F)cc(-c2ccnc(Nc3ccc(-n4cnc(N5CCC(O)CC5)n4)cc3)n2)c1 | 3 | -9 | 65* | 0
Cc1ccc(NC(=O)CN(C)C(=O)CCl)cc1 | -1 | 4 | 63* | 0
COc1ccc(Nc2cc(N3CCCCC3C)c3noc4c3c2C(=O)c2ccccc2-4)cc1 (stereo not given) | -2 | 51* | 25 | -1
SMILES | GPR151 activ | MITF primary | TEAD-YAP block | FBW7 act
Cc1ccc(-c2nc(-c3ccccn3)no2)c(Cl)c1 | -11 | 7 | 98* | 0
CC(C)n1cnc2c(NCc3ccccc3)nc(N3CCN(Cc4ccc5c(c4)OCO5)CC3)nc21 | 0 | 0 | -3 | 0
O=c1oc(-c2ccccc2F)nc2scc(-c3ccccc3)c12 | 0 | -9 | 5 | 0
O=C(c1ccccc1F)N1CCN(Cc2ccccc2)CC1 | -1 | 3 | 8 | 0
O=C1CC(c2ccccc2)Cc2nc(-c3ccc(C(F)(F)F)cn3)ncc21 (stereo not given) | 1 | 10 | -10 | 0
CCOc1ccc(-c2noc(CCC(=O)O)n2)cc1 | 0 | -18 | 50* | 0
CC1=C(C(=O)OCc2ccccc2)C(c2cccc([N+](=O)[O-])c2)C2=C(CC(c3ccccc3)CC2=O)N1 (stereo not given) | 0 | -4 | 56* | 0
COc1ccc(-c2nc3cc(C)ccc3o2)cc1N | -8 | 13 | 88* | 0
CC(=O)N1CC(C)Sc2cc(S(=O)(=O)N3CCN(Cc4ccccc4)CC3)ccc21 (stereo not given) | 0 | 14 | 49* | 0
COC(=O)c1cc(S(=O)(=O)NCc2ccccc2Cl)c[nH]1 | 0 | 13 | 0 | 0
O=C(c1ccco1)N1CCCC(c2nc(-c3ccncc3)ncc2-c2ccccc2)C1 (stereo not given) | 0 | 17 | 5 | 0
CCOc1ccc(N(C(C)C(=O)Nc2ccccc2OCC)S(C)(=O)=O)cc1 (stereo not given) | 0 | 9 | 54* | 0
c1ccc(-n2cnc3c(NC4CC4)nc(-c4ccc(N5CCOCC5)nc4)nc32)cc1 | -1 | 11 | 45* | 1
CCOC(=O)c1[nH]c(C)c(C(=O)Nc2ccccc2C)c1C | -1 | -5 | 44* | 0
Oc1cccc2ccc(/C=N/Nc3ccc4ccccc4n3)nc12 | -3 | -10 | 33* | 0
Clc1ccc(CN2CCC(N3CCCCC3)CC2)cc1 | 1 | -12 | -2 | 0
CC1CCCN(c2ccc3nc4ccccc4c(=O)n3n2)C1 (stereo not given) | -4 | 9 | 71* | 0
CCOc1ccc(/C(O)=C2/C(=O)C(=O)N(CCCN3CCOCC3)C2c2ccc(F)cc2)c(C)c1 (stereo not given) | 0 | -5 | 5 | 0
COC(=O)c1cc2sccc2n1CC(=O)Cc1ccc(OC)cc1OC | -1 | 14 | 50* | 0
Cc1ccc(NC(=O)c2cccc(Br)c2)c(Br)c1 | 1 | 8 | -52 | 2.5*
CN(Cc1ccccc1)C(=O)CSc1nc2cc(C(=O)NCC3CCCO3)ccc2c(=O)n1Cc1ccco1 (stereo not given) | 1 | -5 | 38* | 0
O=C(Nc1nc(-c2ccccc2)cs1)c1ncn[nH]1 | 0 | 47 | -19 | -1
COc1cccc2oc(-c3ccccc3)cc(=O)c12 | -11 | 12 | 60* | 0
CC(C)c1ccc2oc(-c3ccc(N)cc3O)nc2c1 | -1 | -3 | 87* | 0
CC(C1CC1)N(C(=O)c1ccc(F)cc1)c1ccccc1 (stereo not given) | 0 | 17 | 0 | 0
SMILES | GPR151 activ | MITF primary | TEAD-YAP block | FBW7 act
CC1CC(C)CN(c2ncnc3c2cnn3-c2ccccc2)C1 (stereo not given) | 2 | 8 | -56 | 0
Fc1cccc(F)c1CN1CCOCC1 | 0 | 7 | -1 | 0
COc1cccc(/C=N/NC(=O)C(=O)NCc2cccnc2)c1O | -1 | 61* | 6 | 0
Cn1nc(C(C)(C)C)cc1C(=O)NCc1ccc2c(c1)CCO2 | 0 | -3 | 42* | 1
CN=c1scc(-c2ccccc2F)n1/N=C/c1ccc(O)c(O)c1O | -5 | 4 | 89* | 0
O=C(/C=C/c1ccc(O)c(O)c1)O[C@H](Cc1ccc(O)c(O)c1)C(=O)O | 0 | 90* | . | .
